The values that follow come from PubChem BioAssay AID1962 (The Scripps Research Institute Molecular Screening Center, 2009).

The structures appear in SMILES notation. Out of some 300,000 compounds screened, about 2,500 (0.83%) were called active. This is one part of a sample in which actives are shown more often than they occur. A number with no mark means an inactive call.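 The calls were made as follows: active = inhibition above the mean of all tested compounds plus 3 SD, set per screening campaign (cut at about 24% in these data); inactive = the rest.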

The test system of this assay is tRNA 2'-phosphotransferase TPT1 (Candida albicans SC5314). Put plainly: Candida albicans TPT1 enzyme inhibitors, primary screen, biochemical, fluorescence polarization (AID 1962).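 Also: plate controls were DMSO alone for no effect and ferristatin control at 100 nM for full effect.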 As to conditions: recombinant caTPT1, FP RNA substrate dephosphorylation; at 5 µM; stronger effect = higher value.
On to `COc1ccc(C(CCN(Cc2ccc(OC)c(OC)c2)C(=O)CCl)c2ccccc2)cc1` (centres undefined), for which the inhibition (in general, the change of the read-out against control, counted positive when it falls) was 2.12%.

`CC(=O)Nc1ccc(S(=O)(=O)NCC(=O)OCc2cc(=O)oc3ccc4ccccc4c23)cc1`: the inhibition was 2.61%.

Turning to `CN1CCN(CCC(=O)N/N=C/C=C2\N(C)c3ccccc3C2(C)C)CC1`, the inhibition is 11.7%.

For the compound `Cc1cc(/C=C2\SC(=O)N(C)C2=O)c(C)n1-c1cccc(C(=O)O)c1`, the inhibition was -0.06%.

Regarding `O=C(Cc1nc2ccccc2[nH]c1=O)c1ccc(Cl)cc1`, the inhibition was 52.4% (active).

With `COc1cc(=O)[nH]c(=O)n1C(=O)Cc1ccccc1`, the inhibition is 1.99%.

`C#CCOCCOCCOCCNc1nc(N2CCN(C(=O)[C@H](CCCCN)n3cc(CCC(=O)O)nn3)CC2)nc(N2CCN(C(=O)[C@H](CCCCN)n3cc(CC(C)O)nn3)CC2)n1` (some centres undefined): the inhibition was -2.04%.

In the case of `Cc1nn(C(C)CC(=O)O)c(C)c1C` (centres undefined), the inhibition was 0.87%.

For `Cn1ccc(=NC=C(C#N)C#N)c2ccccc21`, the inhibition was 25.3% (active).

For `N#CCc1ccc(NC(=O)c2ccccc2C(=O)Nc2ccc(CC#N)cc2)cc1`, the inhibition is -2.77%.

For the compound `NS(=O)(=O)c1cccc(NC(=O)CN2CCCc3ccccc32)c1`, the inhibition was 14.5%.

As to `CN1/C(=C\C=C2\N=C(c3ccc(F)cc3)OC2=O)C(C)(C)c2ccccc21`, the inhibition was 110% (active).

Consider `C/[N+]([O-])=C\c1ccc([N+](=O)[O-])o1`, for which the inhibition was -5.74%.

For the compound `COc1ccc(Cn2c(C)c(C)c(C#N)c2NC(=O)Nc2ccc(F)cc2)cc1`, the inhibition is 0.17%.

`Cc1ccc2[nH]c(=O)c(CC=C(Cl)Cl)c(C)c2c1`: the inhibition was 1.23%.

Regarding `CCCC1C(=O)N2C(N(C)C)=Nc3ccc(C)cc3N2C1=O` (centres undefined), the inhibition is 2.58%.

On to `CCCCCCCCn1c2c(c(=N)c3c1CCC3)CCCC2`, for which the inhibition is -2.44%.

In the case of `Cc1[nH]c(C)c(S(=O)(=O)N2CCN(c3cccc(C(F)(F)F)c3)CC2)c1C(=O)N1CCCCC1`, the inhibition is -0.13%.

As for `COc1ccc(/C=C2\SC(=S)N(CCC(=O)Nc3cccc(C(=O)O)c3)C2=O)cc1OC`, the inhibition was 1.59%.

Turning to `CCOc1ccc2c(=O)c(-c3ccc4c(c3)OCCCO4)c(C)oc2c1`, the inhibition was 2.18%.

Consider `COc1cc(C(=O)N2CCN(C)CC2)cc(OC)c1OC`, for which the inhibition is 1.91%.

Take `S=C(NC1CCCCC1)NN1CCOCC1`: the inhibition was -1.16%.

`CN1/C(=C\C(=O)c2oc3ccccc3c2N)C(C)(C)c2ccccc21`: the inhibition was 2.22%.

On to `CCC1C/C(=C/c2cccs2)C(=O)/C(=C/c2cccs2)C1` (centres undefined), for which the inhibition was 14.5%.

Take `CC(C)OCCCNc1nc2c(c(=O)n(Cc3ccccc3F)c(=O)n2C)n1C`: the inhibition is 2.3%.

Turning to `CC(C)(C)c1ccc(/C=C2\Oc3c(ccc(O)c3CN3CCN(CCO)CC3)C2=O)cc1`, the inhibition is 33.2% (active).

Consider `Cc1ccc2c(c1)C(c1ccccc1)N(C(=O)c1ccc(S(=O)(=O)N3CCOCC3)cc1)CC(=O)N2` (centres undefined), for which the inhibition is 1.61%.

Turning to `Cc1ccc(CSCC(=O)N(C)CC(=O)Nc2cccc(F)c2)cc1`, the inhibition is 1.31%.

As to `Cc1ccc(S(=O)(=O)N2CCN=C2SCc2c(F)cccc2Cl)cc1`, the inhibition was -3.87%.

With `CCOC(=O)Nc1ccc2c(c1)N(C(=O)CCCl)c1ccccc1[S@]2=O`, the inhibition was 1.44%.

Turning to `O=C(Nc1ccc(S(=O)(=O)Nc2nccs2)cc1)c1cc(=O)[nH]c2ccccc12`, the inhibition is 11.7%.

With `CCCc1nc2c(C)cc(-c3nc4ccccc4n3C)cc2n1Cc1ccc(-c2ccccc2C(=O)O)cc1`, the inhibition is 1.15%.

Regarding `Cc1cc(NC(=O)Nc2c[nH]c(=O)[nH]c2=O)ccc1Br`, the inhibition is 0.27%.

With `COc1ccc(N2CC(C)Cn3c2nc2c3c(=O)n(Cc3ccccc3F)c(=O)n2C)c(OC)c1` (centres undefined), the inhibition was 1.36%.

Consider `CCCOc1ccc(Cn2c(O)cc(=O)[nH]c2=O)cc1`, for which the inhibition is 48.6% (active).

For the compound `NC(=O)c1c(Nc2nc3c(F)cccc3s2)sc2c1CCCC2`, the inhibition is 85.5% (active).

For `O=S(=O)(c1ccc(F)cc1)N1CCN(C(=S)NCc2ccco2)CC1`, the inhibition is 1.64%.

`CC(C)NC(=O)c1ccc(Cl)cc1Cl`: the inhibition is -0.44%.

As for `CCC(C)CN1CCC(CO)(Cc2ccccc2Cl)CC1` (centres undefined), the inhibition was -0.69%.

For the compound `O=C(Nc1ccccc1N1CCCC1)c1ccc(F)c(S(=O)(=O)N2CCOCC2)c1`, the inhibition was 0.87%.

For `Cn1cccc1/C=C1\SC(=S)N(NC(=O)c2ccc(Cl)cc2)C1=O`, the inhibition was 84.1% (active).

With `CCC1CCCCN1C(=S)Nc1ccc(C(C)=O)cc1` (centres undefined), the inhibition was -0.24%.

Regarding `O=C(N/N=C/c1ccc([N+](=O)[O-])cc1)c1c[nH]c2ccccc12`, the inhibition is 1.12%.

As to `C#CCOc1ccc(/C=C2/C(=O)NN(c3ccccc3)C2=O)cc1OC`, the inhibition is 0.28%.

For `CC(NC(=S)Nc1ccccc1)C(c1cccs1)N1CCOCC1` (centres undefined), the inhibition was -0.68%.

Regarding `CCC(C)CCN1CCN=C1N(C)C` (centres undefined), the inhibition was 0.6%.

For `N#C/C(=C(/O)COC(=O)COc1ccc(Cl)cc1)c1nc2ccccc2[nH]1`, the inhibition was 35% (active).

`COc1cc(N2CCCC2)c(OC)cc1/C=C(/C#N)c1cccc(Br)c1`: the inhibition was 103% (active).

As to `CN(c1ccccc1)c1ccc(/C=c2\s/c(=C(/C#N)C(=O)C(C)(C)C)n(Cc3ccco3)c2=O)cc1`, the inhibition was 151% (active).

Regarding `COc1ccc2ccccc2c1CNc1nnnn1C`, the inhibition is -1.06%.

As for `CN(C)c1ccc(-n2cccc2/C=C2/SC(=Nc3ccc(F)cc3)NC2=O)cc1`, the inhibition was 0.75%.

Turning to `CC(=O)n1c(C=Nc2ccccc2)c(O)c2ccccc21`, the inhibition was 37.8% (active).

Regarding `O=C(NCCS(=O)(=O)N1CCN(c2ccc(F)cc2)CC1)c1ccc2c(c1)OCO2`, the inhibition is -1.22%.

For `CCOC(=O)C1=C(C)Nc2sc(C(=O)c3ccc(Br)cc3)c(N)c2C1c1ccc(C(=O)OC)cc1` (centres undefined), the inhibition is 54.7% (active).

With `COc1ccc(CCOC(=O)CNC(=O)c2ccc(Cl)cc2Cl)cc1`, the inhibition was -0.14%.

`CCCCCCc1ccc(O)cc1O`: the inhibition is 2.21%.

Consider `CCOc1cc(/C=C(\C#N)c2nc(-c3cccs3)c(NC(C)=O)s2)ccc1O`, for which the inhibition was 111% (active).

As for `CC(C)CN1CCNC(=O)C1CC(=O)N(C)CC1CCOCC1` (centres undefined), the inhibition is -5.14%.

Turning to `C=CCC1=C/C(=C\c2c(N)n3nc(CC(=O)N4CCOCC4)sc3nc2=O)C=C(OC)C1=O`, the inhibition was 37% (active).

On to `Cc1cc(N=CC2=C(O)CCCC2=O)no1`, for which the inhibition was -5.36%.

With `O=C(CNc1ccc(F)cc1F)NC(=O)NCc1ccco1`, the inhibition is -0.97%.

For `Cc1ccc2cc(/C=N/Nc3ccc(C(=O)O)cc3)c(Cl)nc2c1`, the inhibition is 24.6% (active).

Consider `COc1ccccc1CC(=O)NCCc1c[nH]c2ccccc12`, for which the inhibition is -1.76%.

`CC(=O)c1ccc(N2C(=NC(=O)C(C)C)SC3CS(=O)(=O)CC32)cc1` (centres undefined): the inhibition was -0.98%.

For `O=C1NN(c2ccccc2)C(=O)/C1=C/c1ccc(-c2cccc(C(=O)O)c2)o1`, the inhibition was -6.86%.

As for `O=C(N/N=C/c1ccccn1)c1cccnc1`, the inhibition was -1.95%.

With `CN(C)CCCn1c(N)c(C#N)c2nc(C#N)c(C#N)nc21`, the inhibition is 75.1% (active).

As to `Cc1nn(-c2ccccc2)c(C)c1NC(=O)COc1ccc(Cl)cc1Cl`, the inhibition was -4.09%.

As for `CCc1ccc(Nc2n[n+](-c3ccccc3)c(-c3cccc(Cl)c3Cl)s2)cc1`, the inhibition is -1.82%.

Turning to `COCCN(C(=O)c1ccccc1F)c1c(N)n(Cc2ccccc2)c(=O)[nH]c1=O`, the inhibition was 1.87%.

`COCCNC(=O)/C(C#N)=C/c1nc(N(C)C)n(-c2ccc(F)cc2)c1Cl`: the inhibition is 1.88%.

In the case of `Fc1ccc(/C=N/Nc2nc(-c3cccnc3)nc3ccccc23)cc1`, the inhibition was 0.23%.

Regarding `O=C(c1c(F)cccc1Cl)N1CCN(c2ccccn2)CC1`, the inhibition is 0.41%.

Consider `N#C/C(=C\c1ccc(N2CCOCC2)o1)C(=O)N1CCOCC1`, for which the inhibition is 153% (active).

As for `CCN1CCN(C(=O)Cn2nc(C)n3c(cc4c(OC)cccc43)c2=O)CC1`, the inhibition was 1.92%.

Turning to `O=C(O)CCC(=O)NCc1ccc(C(=O)O)cc1`, the inhibition is -6.54%.

In the case of `COc1ccc(/C=C2\SC(=O)N(CCC(=O)NC3CCS(=O)(=O)C3)C2=O)cc1` (centres undefined), the inhibition was -0.19%.

For the compound `Cc1c(CC(=O)NCCCCCC(=O)O)c(=O)oc2cc3occ(-c4ccccc4)c3cc12`, the inhibition is -0.72%.

Consider `S=C(Nc1cccc(Br)c1)N1CCn2cccc2C1c1cccnc1` (centres undefined), for which the inhibition is 1.48%.

As to `CCN1C(=O)N[C@@H](c2ccccc2)[C@H](C(C)=O)[C@H]1C`, the inhibition was 1.78%.

For the compound `Cn1c(-c2ccc(C(F)(F)F)cc2)cc2onc(-c3ccccc3)c2c1=O`, the inhibition is 1.56%.

Take `Cc1ccc(C(=O)NCC(=O)OCC(=O)Nc2cccc(S(=O)(=O)N3CCCC3)c2)cc1C`: the inhibition was -0.56%.

`Cc1cccn2c(=O)c(/C=C(\C#N)C(N)=O)c(N3CCCCCC3)nc12`: the inhibition was -0.44%.

In the case of `CN(c1ccc(OCC(=O)OCC(=O)Nc2cccc([N+](=O)[O-])c2)cc1)S(=O)(=O)c1ccc(F)cc1`, the inhibition was -1.05%.

Turning to `Cc1cc(/C=C2/C(=N)N3C(=NC2=O)SN=C3S(C)(=O)=O)c(C)n1-c1ccccc1`, the inhibition is 4.75%.

For the compound `COc1ccc(CNC(=O)CCN2C(=O)c3ccccc3C2=O)cc1`, the inhibition was -3.69%.

Regarding `COc1ccc(OCCCn2cccc2/C=C2/C(=N)N3OC(C)=CC3=NC2=O)cc1`, the inhibition was 0.42%.

In the case of `COc1ccc(C2=NN(C(=O)c3cccnc3)C(c3ccccc3)C2)cc1` (centres undefined), the inhibition is 3.29%.

As to `C#CCOCCOCCOCCNc1nc(N2CCN(C(=O)CCCCCCCCCCNC(=O)[C@H](CCCCN)n3cc(C)nn3)CC2)nc(N2CCN(C(=O)CCCCCCCCCCNC(=O)[C@H](CO)n3cc(CCCSC)nn3)CC2)n1`, the inhibition was 0.52%.

As to `O=C(Nn1c(-c2ccccc2)nc2ccccc2c1=O)c1ccc([N+](=O)[O-])cc1`, the inhibition was -2.22%.

For the compound `O=C(CN1C(=O)NC2(CCCCC2)C1=O)NCCc1c[nH]c2ccccc12`, the inhibition is -3.99%.

As for `Cc1ccccc1OC/C(O)=C(\C#N)c1nc2ccccc2[nH]1`, the inhibition was 2.58%.

Turning to `CCOC(=O)/C(C#N)=C/c1ccc(OCC(=O)Nc2ccccc2)c(OC)c1`, the inhibition is -2.78%.

As to `Cc1cccc2cc3c(N)c(C(=O)N4CCCc5ccccc54)sc3nc12`, the inhibition was 45.2% (active).
